Measured values from PubChem BioAssay.
Records with an inconclusive call do not appear. The source made the active and inactive calls.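 The calls were made as follows, unless noted: active = normalized viability below 100% at a tested concentration; inactive = the rest.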

Key:
[1] = growth inhibition of DIPG glioma cells, dose response, cell-based, SU-DIPG-XVII, MIPE5.0, CellTiter-Glo, qHTS (AID 1347060; cut-off not given, nearly all actives have AC50 up to about 26 µM;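 also: cells exposed to compound for 48 hours before viability readout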); settings: SU-DIPG-XVII viability, CellTiter-Glo ATP luminescence
[2] = growth inhibition of DIPG glioma cells, dose response, cell-based, SU-DIPG-XIII, MIPE4.0, CellTiter-Glo, qHTS (AID 1347061; cut-off not given, nearly all actives have AC50 up to about 37 µM;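 also: cells exposed to compound for 48 hours before readout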); settings: SU-DIPG-XIII viability, CellTiter-Glo ATP luminescence
[3] = growth inhibition of DIPG glioma cells, dose response, cell-based, JHH-DIPG-1, MIPE4.0, CellTiter-Glo, qHTS (AID 1347062; cut-off not given, nearly all actives have AC50 up to about 27 µM;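 also: cells exposed to compound for two days before readout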); settings: JHH-DIPG-1 viability, CellTiter-Glo ATP luminescence
[4] = growth inhibition of DIPG glioma cells, dose response, cell-based, SU-DIPG-IV, MIPE4.0, CellTiter-Glo, qHTS (AID 1347063; cut-off not given, nearly all actives have AC50 up to about 30 µM;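 also: compound exposure lasted 48 hours before the viability readout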); settings: SU-DIPG-IV viability, CellTiter-Glo ATP luminescence
[5] = viability loss in pontine glioma line – cell-based, SU-DIPG-XXV, MIPE5.0, CellTiter-Glo, qHTS, dose response (AID 1347065; cut-off not given, nearly all actives have AC50 up to about 26 µM;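 also: cells exposed to compound for 48 hours before ATP readout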); settings: CellTiter-Glo ATP luminescence
[6] = SU-DIPG-VI glioma cell viability, MIPE4.0 library, CellTiter-Glo luminescence, qHTS (AID 1347066; cut-off not given, nearly all actives have AC50 up to about 30 µM;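 also: cells exposed to compound for 48 hours before readout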); settings: CellTiter-Glo ATP luminescence
[7] = JHH-DIPG-1 glioma cell viability, MIPE5.0 library, CellTiter-Glo luminescence, qHTS (AID 1347067; cut-off not given, nearly all actives have AC50 up to about 26 µM;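 also: cells exposed to compound for 48 hours before readout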); settings: JHH-DIPG-1 glioma viability, CellTiter-Glo ATP luminescence
[8] = sensitizers of A549 cells to miR-34 induction, primary screen, imaging, A549 dox-inducible miR-34, nuclei and caspase counts (AID 1347080;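 active = compounds whose cell count with miR-34 switched on is under 0.7 times the count with it off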); settings: A549 miR-34 inducible, Hoechst nuclei count, 48 h
[9] = modifiers of HSF1 nuclear foci, imaging, Selleck Cancer Library (AID 1347162; in the data active = plate-normalised HSF1 focus index below about 0.46); settings: human cells, at 10 µM; SSMD: measured here: HSF1 foci SSMD mean; cell count: measured here: cell number; plate-normalised HSF1 focus index: stronger effect = lower value
[10] = survival rescue of mitochondrial mutant cells in low glucose, primary screen, MELAS cybrids, Rieske KO mouse fibroblasts, CellTiter-Glo (AID 1508586;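 active = mean z-score across replicates of 1.96 or higher in either the MELAS or the Rieske mutant cell line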;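 also: z relative to plate mean and SD of compound and empty wells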)
[11] = ovarian cancer cell viability with rucaparib, profiling panel, oncology-focused library, rucaparib conditional (AID 1508598); settings: patient-derived ovarian cancer cells, CellTiter-Glo viability, 144 h, stronger effect = lower value
[12] = LFS_MB_P medulloblastoma growth inhibition, cell-based, chromothripsis tumors, cisplatin or BGB combos (AID 1671449; in the data active = inhibition above about 80%;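 also: cells exposed for 96 hours; 0% = vehicle DMSO and 100% = killing by high DMSO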); settings: LFS_MB_P medulloblastoma cells
[13] = HDN33 neuroblastoma growth inhibition, cell-based, chromothripsis tumors, cisplatin or BGB combos (AID 1671450; in the data active = inhibition above about 80%;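 also: cells exposed to compound for four days; 0% = vehicle DMSO and 100% = cell killing by high DMSO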); settings: HDN33 neuroblastoma cells, stronger effect = higher value
[14] = ICB984 medulloblastoma cell growth inhibition, synergistic combos for chromothripsis tumors, cisplatin or BGB combos (AID 1671451; call rule not given here;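 also: cells exposed for 96 hours before readout; 0% = vehicle DMSO and 100% = killing by high DMSO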); settings: ICB984 medulloblastoma cells, drug combinations, stronger effect = higher value
[15] = HTB85 osteosarcoma cell growth inhibition, synergistic combos for chromothripsis tumors, BGB or cisplatin IC20 combos (AID 1671453; in the data active = inhibition above about 80%;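 also: cells exposed for 96 hours before readout; 0% = vehicle DMSO and 100% = high DMSO killing control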); settings: HTB85 osteosarcoma cells, drug combinations, stronger effect = higher value
[16] = MDA-MB-436 breast carcinoma cell growth inhibition, synergistic combos for chromothripsis tumors, BGB or cisplatin combos (AID 1671458; call rule not given here;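 also: cells exposed for 96 hours; 0% = vehicle DMSO and 100% = killing by high DMSO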); settings: MDA-MB-436 breast carcinoma growth inhibition, drug combinations, stronger effect = higher value
[17] = growth inhibition of BT084 medulloblastoma cells, cell-based, ICGC_MB145, cisplatin and BGB IC40 combos (AID 1671461; in the data active = inhibition above about 80%;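 also: cells exposed to drugs for 96 hours; 0% = vehicle DMSO and 100% = high DMSO full killing control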); settings: drug combinations, stronger effect = higher value
[18] = growth inhibition of RCMB18 medulloblastoma cells, cell-based, cisplatin and BGB IC40 combos (AID 1671462; in the data active = inhibition above about 80%;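 also: cells exposed to compound for four days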); settings: stronger effect = higher value

What does the source list for `CN(C)Cc1c(C(=O)NCCOc2ccc(C(=O)NO)cc2)oc2ccccc12`?
AC50 [1]: 4170 nM (active); AC50 [2]: 4690 nM (active); AC50 [3]: 935 nM (active); AC50 [4]: 3320 nM (active); AC50 [5]: 833 nM (active); AC50 [6]: 2960 nM (active); AC50 [7]: 934 nM (active); fold change ([8]; stronger effect = lower value, cell number ratio, induced over uninduced): 1.4 (inactive); fold change ([8]; measured here: relative caspase fold change +Dox/-Dox): 0.9; cell count ([8]; measured here: total cells with miR-34 induction, stronger effect = lower value): 1280; cell count ([8]; measured here: total cells without miR-34 induction): 916; SSMD [9]: 0.722; cell count [9]: 7540; plate-normalised HSF1 focus index [9]: 1.05 (inactive); z-score ([10]; MELAS cybrid survival, CellTiter-Glo 48 h, stronger effect = higher value): 0.162 (inactive); z-score ([10]; Rieske KO mouse fibroblast survival, CellTiter-Glo 72 h): -1.7; viability ([11]; at 0.000305 µM, OCI-C5x cells, with rucaparib 10 µM, 100% = cells with rucaparib alone): 130% (inactive); viability ([11]; at 0.000305 µM, OCI-C5x cells, without rucaparib): 128% (inactive); viability ([11]; at 0.000305 µM, OCI-P5x cells, with rucaparib 20 µM, 100% = cells with rucaparib alone): 105% (inactive); viability ([11]; at 0.000305 µM, OCI-P5x cells, without rucaparib): 104% (inactive); viability ([11]; at 0.00122 µM, OCI-C5x cells, with rucaparib 10 µM, 100% = cells with rucaparib alone): 129% (inactive); viability ([11]; at 0.00122 µM, OCI-C5x cells, without rucaparib): 123% (inactive); viability ([11]; at 0.00122 µM, OCI-P5x cells, with rucaparib 20 µM, 100% = cells with rucaparib alone): 103% (inactive); viability ([11]; at 0.00122 µM, OCI-P5x cells, without rucaparib): 104% (inactive); viability ([11]; at 0.00488 µM, OCI-C5x cells, with rucaparib 10 µM, 100% = cells with rucaparib alone): 144% (inactive); viability ([11]; at 0.00488 µM, OCI-C5x cells, without rucaparib): 128% (inactive); viability ([11]; at 0.00488 µM, OCI-P5x cells, with rucaparib 20 µM, 100% = cells with rucaparib alone): 97.2% (active); viability ([11]; at 0.00488 µM, OCI-P5x cells, without rucaparib): 101% (inactive); viability ([11]; at 0.0195 µM, OCI-C5x cells, with rucaparib 10 µM, 100% = cells with rucaparib alone): 118% (inactive); viability ([11]; at 0.0195 µM, OCI-C5x cells, without rucaparib): 131% (inactive); viability ([11]; at 0.0195 µM, OCI-P5x cells, with rucaparib 20 µM, 100% = cells with rucaparib alone): 81.2% (active); viability ([11]; at 0.0195 µM, OCI-P5x cells, without rucaparib): 97.1% (active); viability ([11]; at 0.0781 µM, OCI-C5x cells, with rucaparib 10 µM, 100% = cells with rucaparib alone): 121% (inactive); viability ([11]; at 0.0781 µM, OCI-C5x cells, without rucaparib): 138% (inactive); viability ([11]; at 0.0781 µM, OCI-P5x cells, with rucaparib 20 µM, 100% = cells with rucaparib alone): 91.6% (active); viability ([11]; at 0.0781 µM, OCI-P5x cells, without rucaparib): 104% (inactive); viability ([11]; at 0.313 µM, OCI-C5x cells, with rucaparib 10 µM, 100% = cells with rucaparib alone): 123% (inactive); viability ([11]; at 0.313 µM, OCI-C5x cells, without rucaparib): 132% (inactive); viability ([11]; at 0.313 µM, OCI-P5x cells, with rucaparib 20 µM, 100% = cells with rucaparib alone): 69.9% (active); viability ([11]; at 0.313 µM, OCI-P5x cells, without rucaparib): 79.9% (active); viability ([11]; at 1.25 µM, OCI-C5x cells, with rucaparib 10 µM, 100% = cells with rucaparib alone): 135% (inactive); viability ([11]; at 1.25 µM, OCI-C5x cells, without rucaparib): 150% (inactive); viability ([11]; at 1.25 µM, OCI-P5x cells, with rucaparib 20 µM, 100% = cells with rucaparib alone): 82.3% (active); viability ([11]; at 1.25 µM, OCI-P5x cells, without rucaparib): 77.6% (active); viability ([11]; at 5 µM, OCI-C5x cells, with rucaparib 10 µM, 100% = cells with rucaparib alone): 8.92% (active); viability ([11]; at 5 µM, OCI-C5x cells, without rucaparib): 7.82% (active); viability ([11]; at 5 µM, OCI-P5x cells, with rucaparib 20 µM, 100% = cells with rucaparib alone): 5.56% (active); viability ([11]; at 5 µM, OCI-P5x cells, without rucaparib): 34% (active); inhibition ([12]; at 0.5 µM, stronger effect = higher value): 21.6% (inactive); inhibition ([12]; measured here: combination with BGB IC20, at 0.005 µM): -27.6%; inhibition ([12]; measured here: combination with BGB IC40, at 0.005 µM): -6.96%; inhibition ([12]; measured here: combination with BGB IC40, at 0.05 µM): 9.02%; inhibition ([12]; measured here: combination with cisplatin, at 0.5 µM, stronger effect = higher value): 46.7%; inhibition ([12]; measured here: combination with cisplatin, at 5 µM, stronger effect = higher value): 110%; inhibition ([13]; BGB combo, at 5 µM): 99.4%; inhibition ([13]; at 0.5 µM): 78.8% (inactive); inhibition ([13]; cisplatin combo, at 5 µM): 99.8%; inhibition ([13]; measured here: with BGB IC20 combination, at 0.5 µM): 69%; inhibition ([13]; measured here: with cisplatin IC20 combination, at 0.5 µM): 82.8%; inhibition ([13]; single agent, at 5 µM): 99.8%; inhibition ([14]; BGB IC20 combo, at 0.005 µM): 27.4%; inhibition ([14]; BGB IC40 combo, at 0.005 µM): 31.8%; inhibition ([14]; BGB IC40 combo, at 0.05 µM): 93.6%; inhibition ([14]; at 0.5 µM): -23.7% (inactive); inhibition ([14]; cisplatin combo, at 0.05 µM): 93.4%; inhibition ([14]; cisplatin combo, at 0.5 µM): -34.8%; inhibition ([14]; cisplatin combo, at 5 µM): -32%; inhibition ([14]; measured here: 5 uM single agent, at 5 µM): -19.3%; inhibition ([15]; at 0.5 µM): 87.5% (active); inhibition ([15]; measured here: with BGB IC20, at 0.5 µM): 87.4%; inhibition ([15]; measured here: with BGB IC20, at 5 µM): 99.8%; inhibition ([15]; measured here: with cisplatin IC20, at 0.5 µM): 90.7%; inhibition ([15]; measured here: with cisplatin IC20, at 5 µM): 99.9%; inhibition ([15]; single agent, at 5 µM): 99.8%; inhibition ([16]; at 0.5 µM): 43.7% (inactive); inhibition ([16]; measured here: BGB combination, at 0.5 µM): 36%; inhibition ([16]; measured here: BGB combination, at 5 µM): 60%; inhibition ([16]; measured here: cisplatin combination, at 0.5 µM): 42%; inhibition ([16]; measured here: cisplatin combination, at 5 µM): 69.4%; inhibition ([17]; at 0.5 µM): 52% (inactive); inhibition ([17]; cisplatin combination, at 0.5 µM): 79.4%; inhibition ([17]; cisplatin combination, at 5 µM): 101%; inhibition ([17]; measured here: BGB IC40 combination 0.05 uM, at 0.05 µM): 30.2%; inhibition ([17]; single agent, at 5 µM): 108%; inhibition ([18]; at 0.5 µM): 47.1% (inactive); inhibition ([18]; cisplatin combo, at 5 µM): 96.9%; inhibition ([18]; measured here: BGB IC40 combination, at 0.05 µM): 20.1%; inhibition ([18]; measured here: combination with cisplatin, at 0.5 µM): 58.8%; inhibition ([18]; single agent, at 5 µM): 92.2%
